Data from PubChem BioAssay.
Entries with a potency or affinity are not part of this list. Inconclusive results are not listed. Activity calls are given as the source filed them.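 How the source made its calls, unless noted: active means a fitted half-maximal concentration no higher than twice the top valid tested dose, with signal falling as cells die; inconclusive means flat curve between -70% and -30%, or poor fit; inactive means the rest, including signal rising instead of falling.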

Assays:
[1] = fungal growth arrest, C. neoformans – Alamar Blue, cherry-picks, dose response (AID 686998;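 active means falling signal with fitted half-maximal potency no higher than twice the top valid tested dose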)
[2] = C. neoformans lysis by adenylate kinase leakage – AK release luminescence, cherry-picks, dose response (AID 687000;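 active means fitted dose curve reaches 40% lysis signal rise at or below the highest valid concentration tested for that sample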;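 further: luminescent detection of adenylate kinase leaking from lysed yeast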)
[3] = viability loss in HepG2 hepatoma cells – cell-based, cherry-picks, set 2, cytotoxicity control, dose response (AID 687002;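 active means a dose-response fit showing signal loss, with half-maximal concentration no higher than twice the top tested dose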)
[4] = viability loss in HeLa cells – cell-based, ATP luminescence, cherry-pick samples, cytotoxicity control, dose response (AID 687004)

Measured: outcome

C[C@@H]1CN([C@@H](C)CO)C(=O)c2cc(NS(=O)(=O)c3ccccc3)ccc2O[C@H]1CN(C)C(=O)NC1CCCCC1
inactive: all assays above

O=C(Cc1cccs1)N1CCN(c2cccc(Cl)c2)CC1
inactive: all assays above

CC(C)NC(=O)Nc1ccc2c(c1)CC(=O)N([C@H](C)CO)C[C@@H](C)[C@H](CN(C)Cc1ccc3c(c1)OCO3)O2
inactive: all assays above

COc1cccc(C#Cc2cnc3c(c2)C(=O)N([C@H](C)CO)C[C@@H](C)[C@@H](CN(C)C(=O)C2CCOCC2)O3)c1
inactive: all assays above

C[C@H]1CN([C@@H](C)CO)C(=O)c2cccc(N(C)C)c2O[C@@H]1CN(C)C(=O)Nc1cccc2ccccc12
inactive: all assays above

C[C@@H]1CN([C@@H](C)CO)C(=O)CCCn2cc(nn2)CO[C@@H]1CN(C)Cc1ccc2c(c1)OCO2
inactive: all assays above

Cc1cc(C(=O)NC(=S)Nc2ccccc2N2CCCC2)ccc1[N+](=O)[O-]
inactive: all assays above

C[C@H](CO)N1C[C@H](C)[C@H](CN(C)S(=O)(=O)c2ccccc2)Oc2ccc(NS(=O)(=O)c3ccc(F)cc3)cc2C1=O
inactive: all assays above

CC(C)NC(=O)Nc1ccc2c(c1)C(=O)N([C@@H](C)CO)C[C@H](C)[C@@H](CN(C)C(=O)CCC(F)(F)F)OCCCC[C@H](C)O2
inactive: all assays above

C[C@@H]1CN([C@H](C)CO)C(=O)c2cc(C#CC(C)(C)O)cnc2O[C@@H]1CN(C)Cc1cncnc1
inactive: all assays above

COc1ccc(N2CCN(C(=O)CSc3ncnc4c3cnn4-c3ccc(OC)cc3)CC2)cc1
inactive: all assays above

CCCNC(=O)N1C[C@H](O)COC[C@H]2O[C@H](CC(=O)N3CCN(C)CC3)CC[C@@H]21
inactive: all assays above

Cc1ccc(NC(=O)[C@H](C)NC(=O)C2CCN(C(=O)[C@@H](N)C(C)C)CC2)cc1
inactive: all assays above

CCC(C)(C(=O)Nc1cccc(C)c1)N1CCC1=O (stereo not given)
inactive: all assays above

O=C([C@H]1[C@H](CO)[C@H]2Cn3c(cccc3=O)[C@H]2N1CCC(F)(F)F)N1CCCCC1
inactive: all assays above

CO[C@H]1CN(C)C(=O)c2cc(NC(=O)c3ccccc3F)ccc2OC[C@H](C)N(CC2CCOCC2)C[C@H]1C
inactive: all assays above

O=C(C[C@H]1CC[C@@H](NC(=O)c2ccc3c(c2)OCO3)[C@@H](CO)O1)NCc1ccc(F)cc1
inactive: all assays above

CO[C@@H](CN(C)Cc1ccc2c(c1)OCO2)[C@@H](C)CN(C(=O)c1ccccc1)[C@H](C)CO
inactive: all assays above

CCCNC(=O)[C@@H]1[C@@H](CO)[C@@H]2Cn3c(cccc3=O)[C@H]1N2C(=O)Nc1cc(F)ccc1F
inactive: all assays above

C[C@H](CO)N1C[C@H](C)[C@@H](CN(C)C(=O)Nc2ccc(F)cc2)Oc2c(NS(=O)(=O)c3ccccc3)cccc2C1=O
inactive: all assays above

COc1ccccc1CNC(=O)COc1ccc2c(c1)CCC2
inactive: all assays above

Cc1cc(C)c(NC(=O)C2CCC(=O)N2)c(C)c1 (stereo not given)
inactive: all assays above

CCC(=O)N[C@@H]1C=C[C@H](CC(=O)NCC2CCCCC2)O[C@H]1CO
inactive: all assays above

COc1ccc(S(=O)(=O)Nc2ccc3c(c2)C(=O)N([C@H](C)CO)C[C@H](C)[C@H](CN(C)C(=O)Nc2ccccc2)O3)cc1
inactive: all assays above

O=C(NC1CCCCC1)N[C@H]1C=C[C@@H](CC(=O)N2CCOCC2)O[C@H]1CO
inactive: all assays above

C[C@@H]1CN([C@H](C)CO)C(=O)CCCn2cc(nn2)CO[C@@H]1CN(C)C(=O)CCCN(C)C
inactive: all assays above

C[C@H]1CN([C@@H](C)CO)C(=O)Cc2cc(NS(=O)(=O)c3ccc(F)cc3)ccc2O[C@H]1CN(C)S(=O)(=O)c1ccc(F)cc1
inactive: all assays above

CCC(=O)Nc1ccc2c(c1)C(=O)N(C)C[C@@H](OC)[C@H](C)CN[C@@H](C)CO2
inactive: all assays above

C[C@H]1CN([C@@H](C)CO)C(=O)c2cc(NC(=O)Nc3cccc4ccccc34)ccc2O[C@@H]1CN(C)C(=O)Nc1ccc(C(F)(F)F)cc1
inactive: all assays above

CCC(C)(C(=O)Nc1ccccc1C)N(C(=O)CNC(C)=O)c1ccc(C)cc1 (stereo not given)
inactive: all assays above

COc1ccc(CN(C)C[C@@H]2Oc3c(NC(=O)Nc4cccc5ccccc45)cccc3C(=O)N([C@@H](C)CO)C[C@@H]2C)cc1
inactive: all assays above

COc1cccc(S(=O)(=O)Nc2ccc3c(c2)[C@H]2C[C@H](CC(=O)NCc4ccccc4F)O[C@@H](CO)[C@H]2O3)c1
inactive: all assays above

Cc1noc(C)c1NC(=O)Nc1ccc2c(c1)C(=O)N([C@H](C)CO)C[C@@H](C)[C@H](CN(C)C(=O)Nc1ccc(F)cc1)OCCCC[C@@H](C)O2
inactive: all assays above

Cc1ccc(S(=O)(=O)Nc2ccc3c(c2)C(=O)N([C@H](C)CO)C[C@H](C)[C@@H](CN(C)Cc2ccccc2)O3)cc1
inactive: all assays above

Cc1ccc(NC(=O)C2(C)CCN2C(=O)CCC2CCCC2)cc1C (stereo not given)
inactive: all assays above

C[C@H](O)C#Cc1cnc2c(c1)C(=O)N([C@@H](C)CO)C[C@@H](C)[C@@H](CN(C)C(=O)Cc1ccncc1)O2
inactive: all assays above

Cc1ccc(S(=O)(=O)N(C)C[C@@H]2Oc3ncc(Br)cc3C(=O)N([C@@H](C)CO)C[C@H]2C)cc1
inactive: all assays above

CC(C)NC(=O)Nc1ccc2c(c1)C(=O)N([C@@H](C)CO)C[C@@H](C)[C@@H](CN(C)C(=O)c1ccncc1)OCCCC[C@@H](C)O2
inactive: all assays above

O=C(Nc1ccccc1)N1CCCCN2[C@H](C1)[C@H](c1ccc(C#CC3CC3)cc1)[C@@H]2CO
inactive: all assays above

Cc1ccc(S(=O)(=O)N[C@H]2CC[C@H](CCNC(=O)C3CCCC3)O[C@@H]2CO)cc1
inactive: all assays above

CC(C)NC(=O)Nc1ccc2c(c1)C(=O)N([C@@H](C)CO)C[C@@H](C)[C@H](CN(C)C(=O)Cc1ccccc1)OCCCC[C@@H](C)O2
inactive: all assays above

C/C=C/c1ccc([C@@H]2[C@@H](CO)N3CCCCN(C(=O)Nc4ccc(OC)cc4)C[C@H]23)cc1
inactive: all assays above

COc1ccc(C#Cc2cnc3c(c2)C(=O)N([C@@H](C)CO)C[C@H](C)[C@@H](CN(C)C(=O)CC2CC2)O3)cc1
inactive: all assays above

C[C@@H]1CCCCO[C@@H](CN(C)Cc2ccc3c(c2)OCO3)[C@@H](C)CN([C@H](C)CO)C(=O)c2cc(NS(=O)(=O)c3ccc(F)cc3)ccc2O1
inactive: all assays above

COCCNC(=O)C[C@H]1CC[C@@H]2[C@H](COC[C@H](O)CN2S(=O)(=O)c2ccccc2C)O1
inactive: all assays above

NC(=O)CN(c1ccccc1)S(=O)(=O)c1ccc(F)cc1
inactive: all assays above

CCOc1cc(/C=N/NC(=O)CCCC(=O)NC2CCCCC2)ccc1O
inactive: all assays above

CN1C(=O)c2cc(NS(C)(=O)=O)ccc2OC[C@@H]2O[C@@H](CC(=O)O)CC[C@H]21
inactive: all assays above

COc1cccc(C2CC(c3cccs3)=NN2C(=O)c2ccco2)c1O (stereo not given)
inactive: all assays above

COCC#Cc1cnc2c(c1)C(=O)N([C@H](C)CO)C[C@H](C)[C@H](CN(C)C(=O)C1CC1)O2
inactive: all assays above

CCOC(=O)CNC(=O)CSc1ncnc2c1cnn2-c1ccc(OC)cc1
inactive: all assays above

CC(C)NC(=O)Nc1ccc2c(c1)C(=O)N([C@H](C)CO)C[C@@H](C)[C@H](CN(C)C(=O)Nc1ccccc1)OCCCC[C@@H](C)O2
inactive: all assays above

CCC(=O)N1C[C@H](O)COC[C@@H]2O[C@@H](CC(=O)NCc3ccccc3Cl)CC[C@H]21
inactive: all assays above

COCC#Cc1cnc2c(c1)C(=O)N([C@H](C)CO)C[C@@H](C)[C@@H](CN(C)C(=O)Nc1ccc(OC)cc1)O2
inactive: all assays above

CO[C@H]1CN(C)C(=O)c2ccc(NC(=O)C3CC3)cc2OC[C@@H](C)N(Cc2ccc(F)cc2)C[C@@H]1C
inactive: all assays above
